Screening results: PubChem BioAssay, National Center for Advancing Translational Sciences (NCATS)
HP1b chromo inh: inhibitors of HP1-beta chromodomain binding to methylated histone tails; Potency, µM (highest dose often 114 µM), inactives show at the highest dose activity change, negative = inhibition, actives largely listed as inhibitors; hit rate 0.56% among 390,000; AlphaScreen HP1-beta / biotin-H3K9me3 peptide binding; P83916; also: potency is read from the fitted curve at half-maximal effect; nearly all actives have a fitted effect of over 70% in size
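AlphaScreen: HP1-beta (50 nM) preformed 30 min with biotin-H3(1-18)K9me3 peptide (50 nM) in PBS pH 7.4, 0.01% Tween-20. Compound added for 30 min at RT, then streptavidin donor/nickel chelate acceptor beads (10 ug/mL) for 30 min.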
KDM4E inh: JMJD2E (human) inhibition. JMJD2E catalytic domain, FDH-coupled NADH fluorescence (FDH is formaldehyde dehydrogenase). Potency, µM (series often up to 57.1 µM), inactives show at the top dose activity change, negative = inhibition, most hits filed as inhibitors. hit rate 1.6% among 230,000; active = well fitted inhibition curve with a large enough effect, not every such curve was filed as active; inconclusive = small, poorly fitted or top-dose-only effect, or another doubt; inactive = no such curve, though single readings can be large or run the other way;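 also: potency is read from the fitted curve at half-maximal effect; 0% = wells with enzyme and -100% = buffer wells without enzyme; nearly all actives have a fitted effect of over 50% in size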
L3MBTL1 inh: blocks human L3MBTL1 | Q9Y468 | AlphaScreen L3MBTL1–H3K9me1 peptide binding | Potency, µM (series often up to 57.1 µM), for inactives: at the top dose activity, negative = inhibition, most hits filed as inhibitors | hit rate 0.66% among 230,000 | AID 485360; also: potency is read from the fitted curve at half-maximal effect; % is scaled to controls: 0 for no effect and ±100 for the full control effect; nearly all actives have a fitted effect of over 60% in size
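Read-out is AlphaScreen signal from streptavidin donor and nickel chelate acceptor beads (10 ug/mL final each) bridging L3MBTL1 (50 nM) and biotinylated K9-monomethylated H3(1-15) peptide (75 nM), after 30 min compound exposure at room temperature.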
BAZ2B block: BAZ2B (human) inhibition. Q9UIF8. AlphaScreen BAZ2B-H3K14Ac peptide displacement. Potency, µM (series often up to 114 µM), for the others: at the highest dose activity change, negative = inhibition, hits mostly inhibitors. hit rate 4.4% among 360,000. AID 504333; also: potency is read from the fitted curve at half-maximal effect; % is scaled to controls: 0 for no effect and ±100 for the full control effect; nearly all actives have a fitted effect of over 60% in size
Target sequence (Q9UIF8 whole entry, looked up): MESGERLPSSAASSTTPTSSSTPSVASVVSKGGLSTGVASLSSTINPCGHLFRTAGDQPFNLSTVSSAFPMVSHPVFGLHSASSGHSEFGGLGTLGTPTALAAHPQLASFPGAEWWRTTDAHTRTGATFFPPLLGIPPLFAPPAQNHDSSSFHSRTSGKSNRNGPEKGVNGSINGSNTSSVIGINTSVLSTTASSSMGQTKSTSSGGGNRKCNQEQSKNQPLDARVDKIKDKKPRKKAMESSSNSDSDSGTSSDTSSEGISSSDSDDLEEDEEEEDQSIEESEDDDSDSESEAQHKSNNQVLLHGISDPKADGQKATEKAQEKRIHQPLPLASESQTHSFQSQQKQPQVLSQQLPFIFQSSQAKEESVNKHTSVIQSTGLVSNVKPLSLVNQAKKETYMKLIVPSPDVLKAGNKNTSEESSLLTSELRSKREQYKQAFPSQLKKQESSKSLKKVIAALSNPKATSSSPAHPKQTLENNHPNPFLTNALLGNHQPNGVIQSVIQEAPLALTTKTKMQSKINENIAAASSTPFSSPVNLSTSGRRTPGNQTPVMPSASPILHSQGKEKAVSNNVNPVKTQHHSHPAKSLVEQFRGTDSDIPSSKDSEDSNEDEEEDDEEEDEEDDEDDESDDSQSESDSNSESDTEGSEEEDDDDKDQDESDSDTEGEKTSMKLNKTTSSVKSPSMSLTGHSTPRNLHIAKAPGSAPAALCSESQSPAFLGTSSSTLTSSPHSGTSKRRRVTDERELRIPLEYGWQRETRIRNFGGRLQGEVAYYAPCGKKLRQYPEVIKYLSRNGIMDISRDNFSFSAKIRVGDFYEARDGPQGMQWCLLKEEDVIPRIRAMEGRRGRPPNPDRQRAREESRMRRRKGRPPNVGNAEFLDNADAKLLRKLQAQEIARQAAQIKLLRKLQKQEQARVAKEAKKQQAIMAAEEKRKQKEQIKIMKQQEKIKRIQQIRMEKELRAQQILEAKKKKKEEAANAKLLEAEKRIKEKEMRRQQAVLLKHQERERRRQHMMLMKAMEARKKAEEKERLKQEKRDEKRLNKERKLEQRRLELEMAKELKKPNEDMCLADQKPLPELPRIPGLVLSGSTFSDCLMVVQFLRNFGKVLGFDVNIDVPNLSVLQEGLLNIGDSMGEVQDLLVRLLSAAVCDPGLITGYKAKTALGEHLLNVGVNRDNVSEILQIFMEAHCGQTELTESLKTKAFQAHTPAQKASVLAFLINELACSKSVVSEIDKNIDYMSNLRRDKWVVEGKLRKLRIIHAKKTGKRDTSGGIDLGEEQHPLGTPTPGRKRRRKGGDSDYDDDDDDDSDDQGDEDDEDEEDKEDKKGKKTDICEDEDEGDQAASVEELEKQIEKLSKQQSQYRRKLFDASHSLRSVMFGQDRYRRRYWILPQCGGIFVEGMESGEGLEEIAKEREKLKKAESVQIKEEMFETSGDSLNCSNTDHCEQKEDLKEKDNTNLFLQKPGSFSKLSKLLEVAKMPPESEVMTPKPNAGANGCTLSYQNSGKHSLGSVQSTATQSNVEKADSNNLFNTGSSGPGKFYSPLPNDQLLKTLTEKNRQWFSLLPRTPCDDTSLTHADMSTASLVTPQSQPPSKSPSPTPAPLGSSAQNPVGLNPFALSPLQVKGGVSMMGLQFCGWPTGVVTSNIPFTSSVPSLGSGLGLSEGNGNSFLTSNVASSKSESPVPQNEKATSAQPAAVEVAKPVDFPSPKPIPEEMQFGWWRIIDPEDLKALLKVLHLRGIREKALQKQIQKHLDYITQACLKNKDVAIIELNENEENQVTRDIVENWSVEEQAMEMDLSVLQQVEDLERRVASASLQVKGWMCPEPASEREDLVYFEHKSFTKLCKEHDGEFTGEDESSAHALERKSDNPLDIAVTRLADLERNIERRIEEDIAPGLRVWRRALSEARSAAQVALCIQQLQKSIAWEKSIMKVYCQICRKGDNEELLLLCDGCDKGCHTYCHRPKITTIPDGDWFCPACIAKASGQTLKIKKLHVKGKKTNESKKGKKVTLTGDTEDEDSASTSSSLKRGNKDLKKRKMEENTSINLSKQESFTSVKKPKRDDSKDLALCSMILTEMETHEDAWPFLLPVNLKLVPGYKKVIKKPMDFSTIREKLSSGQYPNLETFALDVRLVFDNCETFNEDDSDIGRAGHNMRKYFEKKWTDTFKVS
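AlphaScreen displacement: compounds (up to 110uM) incubated 30 min at room temperature with a preformed 50 nM BAZ2B/50 nM biotinylated H3K14Ac peptide complex in PBS pH 7.4 with Tween-20. Donor and acceptor beads at 10 ug/mL final added, 20 min light-protected before reading.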
JMJD2A Tudor: inhibitors of human JMJD2A Tudor domain; Potency, µM (series often up to 114 µM), inactives show at the highest dose activity change, negative = inhibition, hits mostly inhibitors; hit rate 4.4% among 390,000; AID 504339; AlphaScreen JMJD2A-Tudor / H3K4me3 peptide binding; O75164; also: potency is read from the fitted curve at half-maximal effect; % is scaled to controls: 0 for no effect and ±100 for the full control effect; nearly all actives have a fitted effect of over 50% in size
PI5P4K alpha inh: inhibitors of human PI5P4K alpha. hit rate 1.2% among 330,000. max response, %. PI5P4Kalpha enzyme, ADP-Glo luminescence, 60 min; hits give low values. P48426; active = max response of -50% or lower; inconclusive = between -30% and -50%; inactive = -30% or higher; also: value at the top dose of about 77 µM; % is scaled to controls: 0 for no effect and ±100 for the full control effect
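Controls without substrate or without enzyme flank wells where PI5P4Kalpha converts substrate using 5 microM ATP (final). Incubation lasts 60 minutes at room temperature; ADP formed is read by ADP-Glo luminescence.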
Starred values were filed as active, the others as inactive; u = inconclusive; x = no result shown; [ ] = remark or other dose. Most compounds without a hit are left out; they make up all but 5.7% or so of the library. Unless noted, calls follow the shape of the dose curve; as a rule, active = well fitted inhibition curve with a large enough effect; inconclusive = small, poorly fitted or top-dose-only effect; inactive = no such curve, though single readings can be large or run the other way.

SMILES	HP1b chromo inh	KDM4E inh	L3MBTL1 inh	BAZ2B block	JMJD2A Tudor	PI5P4K alpha inh
O=C(CN1CCCCC1)Nc1c2c(nc3ccccc13)N(c1ccccc1)CC2	u	u	2%	56µM*	u	1
CN(C)c1nc(-c2cn(CCC#N)c3ccccc23)cs1	-15%	x	x	u	50µM*	0
CC1=C(C(=O)OCc2ccccc2)C(c2cccs2)NC(=O)N1CCCC(=O)O (configuration not stated)	30%	u	6%	1%	-11%	-66*
COc1ccc2ccccc2c1CN1CCN(C)CC1	25%	6%	3%	-29%	28%	10
COc1ccccc1C(=O)Nc1cc(-c2cccc(Br)c2)nn1-c1ccccc1	23%[57 µM]	x	x	9%	-5%	x
CCOc1ccccc1/C=N/Nc1ccnc(=O)[nH]1	60%	x	x	7%	-8%	8
COc1cc(NS(=O)(=O)c2c(C)[nH]c(C)c2C(=O)N2CCCCC2)cc(OC)c1OC	23%	x	x	-14%	-6%	3
O=C(O)c1ccc2nc(-c3ccccc3)c(-c3ccccc3)nc2c1	28%	u	-4%	6%	-7%	-11
CC(C)CC(NC(=O)CC12CC3CC(CC(C3)C1)C2)C(=O)NC1=NCCS1 (configuration not stated)	4%	-3%	2%	5%	22µM*	-15
CCCCn1c(SCC(=O)NCc2ccc(C)cc2)nc2c(sc3ccccc32)c1=O	29%	x	x	5%	u	x
Cc1ccc(C(=O)OCC(=O)c2c[nH]c3ccccc23)cc1S(=O)(=O)N1CCOCC1	22%	x	-1%	3%	-5%	0
CCN(CCCNS(=O)(=O)c1ccc2c(c1)CCN2C(C)=O)c1cccc(C)c1	-20%	u	-22%	u	22µM*	-1
C#Cc1ccc([C@H]2C=C(C(=O)O)O[C@@H](OCCCCO)C2)cc1	43%	x	x	x	-15%	-17
O=C(CCN1C(=O)/C(=C/c2ccco2)SC1=S)Nc1ccc(C(=O)O)c(O)c1	50µM*	x	x	45µM*	50µM*	-63*
O=C(COc1ccccc1)NC1C(=O)N2C(C(=O)O)=C(Cl)CSC12 (configuration not stated)	0%	x	-5%	79µM*	79µM*	-2
COc1cccc(NC(=O)NC2(C(F)(F)F)Oc3ccccc3O2)c1	20%	5%	-8%	11%	71µM*	2
CCOc1cc(/C=C2/C(=O)ON=C2C)ccc1O	4%	x	x	-38%	-4%	-16
O=C(NCCc1nc2ccccc2n1Cc1c(F)cccc1Cl)c1ccco1	14%	x	x	-16%	u	x
O=C(Oc1cccc2cccnc12)c1ccc(Br)o1	29%	1%	-8%	50µM*	-23%	-11
O=C(Nc1nonc1-c1ccc(Br)cc1)c1ccco1	14%	x	x	-1%	-9%	x
COc1cc2c3c(c1)-c1c(sn(-c4cc(OC)ccc4OC)c1=S)C(C)(C)N3C(=O)C2=O	19%	0%	-5%	7.1µM*	4%	14
S=c1[nH]nc(-c2ccco2)n1/N=C/c1ccc(Cl)cc1	u	-27%	-5%	u	40µM*	-8
Cc1c(Cl)c(C(=O)NNC(=S)Nc2ccc(F)cc2)nn1C	35%	20µM*	4%	13%	-9%	2
Cc1cc(C)nc(N/N=C/c2cc(Br)ccc2O)n1	46%	u	-13%	-19%	-32%	-9
CCn1c(NCc2ccc(N(C)C)cc2)nc2ccccc21	-11%	0%	-13%	u	u	x
SMILES	HP1b chromo inh	KDM4E inh	L3MBTL1 inh	BAZ2B block	JMJD2A Tudor	PI5P4K alpha inh
CCOC(=O)c1c(C)sc(-c2c(-c3cc(C)ccc3C)[nH]c3c2c(=O)[nH]c(=O)n3C)c1O	10%	x	x	50µM*	-27%	x
O=C(CCNc1ccc(Br)cc1)c1cccc([N+](=O)[O-])c1	79µM*	-9%	-22%	u	20µM*	0
Cc1ccc(OCCCCNC2CCCCC2)c(C)c1	-22%	u	31%	79µM*	28µM*	-1
CCCOc1ccc(/C(O)=C2/C(=O)C(=O)N(c3ccccn3)C2c2ccc(OC)cc2)cc1C (configuration not stated)	20%[57 µM]	x	x	-19%	-32%	-25
CSc1ccc(CCNC(=O)c2csc3c2CCCCC3)cc1	17%	x	x	0%	-11%	x
O=[N+]([O-])c1cccnc1Sc1ccc(Cl)cc1	u	x	x	32µM*	56µM*	9
